# According to PubChem BioAssay AID720517 (National Center for Advancing Translational Sciences (NCATS), 2013):
# Records with an inconclusive call do not appear. Calls of active or inactive are those of the source. Calls come from the whole dose curve; as a rule, active = well fitted activation curve with a large enough effect; inconclusive = small, poorly fitted or top-dose-only effect; inactive = flat fitted curve, though single readings scatter.
# Assay: qHTS for Inhibitors of Cell Surface uPA Generation: FP59 Counterscreen for Cherry-picked Compounds; note: 0% is about no effect
# Settings: FP59 anthrax toxin cytotoxicity counterscreen, cells; series mostly up to 115 µM; activity (protection from FP59): at the top concentration
row,SMILES,activity (protection from FP59)
1,O=C(NCC1CCCO1)c1ccc(NC(=O)c2ccc([N+](=O)[O-])cc2)cc1 (configuration not stated),-1.25% (inactive)
2,COC(=O)CNC(=O)COC(=O)/C=C/c1ccccc1[N+](=O)[O-],-1.46% (inactive)
3,Cc1ccc(C)c(S(=O)(=O)Nc2ccccc2C(=O)Nc2cc(C)on2)c1,-0.926% (inactive)
4,Cc1ccc(/C=N/NC(=O)c2ccc3nc[nH]c3c2)s1,-1.64% (inactive)
5,Cn1cc(SCC(=O)Nc2nccs2)c2ccccc21,-1.34% (inactive)
6,Cc1cc(OC(C)C(=O)NCc2ccccn2)c2c(C)cc(=O)oc2c1 (configuration not stated),-1.49% (inactive)
7,CN(C)S(=O)(=O)c1ccc(NC(=O)COC(=O)CC2CC3CCC2C3)cc1 (configuration not stated),-1.38% (inactive)
8,O=c1ccc(S(=O)(=O)N2CCCC2)c[nH]1,-1.23% (inactive)
9,CCOc1cc(/C=C(\C#N)C(=O)NCc2cccnc2)ccc1O,-1.4% (inactive)
10,Cc1cc(C)cc(NC(=O)COC(=O)CCn2c(C)csc2=O)c1,-1.32% (inactive)
11,CC1CCCC(NC(=O)CNC(=S)N(Cc2ccccc2)Cc2cccs2)C1C (configuration not stated),7.33% (inactive)
12,CC(C)c1ccc(C2/C(=C(\O)c3ccc4c(c3)OCCO4)C(=O)C(=O)N2CCN2CCOCC2)cc1 (configuration not stated),-1.4% (inactive)
13,COc1ccccc1NC(=O)Cn1nnc(-c2ccccc2NC(=O)c2cc3ccccc3oc2=O)n1,-1.55% (inactive)
14,CC(=O)N1CCN(C(=O)CSc2cc(C)c(Br)cc2C)CC1,-1.27% (inactive)
15,COCCN(C(=O)c1ccc(OC2CCN(S(=O)(=O)N(C)C)CC2)cc1)C(C)C,-1.51% (inactive)
16,O=C1CCCC/C1=C\Nc1ccc(S(=O)(=O)Nc2cnc3ccccc3n2)cc1,-1.53% (inactive)
17,CC(C)Cn1cnc2c1c(=O)[nH]c(=O)n2Cc1ccccc1,-1.24% (inactive)
18,CC(=O)NC(=S)Nc1ccc([N+](=O)[O-])cc1C,-1.26% (inactive)
19,Cc1ccnc(NS(=O)(=O)c2ccc(NC(=O)C3C4C=CC(C4)C3C(=O)O)cc2)n1 (configuration not stated),-0.562% (inactive)
20,COC(=O)c1ccc(N2CCN(c3ccccc3)CC2)c(NC(=O)C2CC2)c1,-1.64% (inactive)
21,O=C(Cc1ccc(Cl)cc1)NC(=S)Nc1ccccc1O,0.767% (inactive)
22,Cc1c(NC(=O)C(C)OC(=O)CCC2CCCC2)c(=O)n(-c2ccccc2)n1C (configuration not stated),-1.45% (inactive)
